According to PubChem BioAssay AID1159580 (chemical genetic matrix, 2015):
Out of some 5,500 compounds screened, about 2,000 (36%) were called active. Not shown: some 18% with an inconclusive outcome. Rule as the data show it: active = normalized growth mostly below about 0.91 (no sharp cut-off); inconclusive = no clear call, values can overlap the other calls; inactive = mostly above about 0.92. The list shows a part of the results.

Assay: chemical genetic growth profiling, strain panel (AID 1159580);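 also: tested at 20 µM; growth read once vehicle control cultures reached saturation at 30 °C; 1 = growth at the plate median or of vehicle wells; lower values mean less growth of the strain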
Settings: growth OD

Measured: normalized growth

COc1cc2c(cc1OC)Cc1cc(OC)c(OC)cc1Cc1cc(OC)c(OC)cc1C2
inactive: S. cerevisiae deletion strains, locus YJR066W, strain TOR1, active compounds read low 0.974 | S. cerevisiae deletion strains, locus YJR075W, strain HOC1, active compounds read low 1.02 | S. cerevisiae deletion strains, locus YKL009W, strain mrt4, active compounds read low 0.942 | S. cerevisiae deletion strains, locus YKL068W, active compounds read low 1.02 | S. cerevisiae deletion strains, locus YKL085W, strain MDH1 (second series), active compounds read low 0.927 | S. cerevisiae deletion strains, locus YKL085W, strain MDH1, active compounds read low 0.927 | S. cerevisiae deletion strains, locus YKL160W, strain elf1, active compounds read low 1.02 | S. cerevisiae deletion strains, locus YKL190W, strain CNB1, active compounds read low 0.992 | S. cerevisiae deletion strains, locus YKR001C, strain vps1, active compounds read low 1.04 | S. cerevisiae deletion strains, locus YKR026C, strain gcn3, active compounds read low 1 | S. cerevisiae deletion strains, locus YKR091W, strain srl3, active compounds read low 1.03 | S. cerevisiae deletion strains, locus YLL001W, strain dnm1, active compounds read low 1.01 | S. cerevisiae deletion strains, locus YLL026W, active compounds read low 1.04 | S. cerevisiae deletion strains, locus YLL041C, strain sdh2, active compounds read low 1.03 | S. cerevisiae deletion strains, locus YLR027C, strain aat2, active compounds read low 1.03 | S. cerevisiae deletion strains, locus YLR039C, strain RIC1, active compounds read low 1.05 | S. cerevisiae deletion strains, locus YLR058C, strain SHM2, active compounds read low 1.02 | S. cerevisiae deletion strains, locus YLR102C, strain apc9, active compounds read low 1.03 | S. cerevisiae deletion strains, locus YLR113W, strain HOG1, active compounds read low 1.05 | S. cerevisiae deletion strains, locus YLR221C, strain rsa3, active compounds read low 1.04 | S. cerevisiae deletion strains, locus YLR258W, strain gsy2, active compounds read low 1.03 | S. cerevisiae deletion strains, locus YLR262C, strain YPT6 (second series), active compounds read low 1.05 | S. cerevisiae deletion strains, locus YLR262C, strain YPT6, active compounds read low 1.08 | S. cerevisiae deletion strains, locus YLR268W, strain sec22, active compounds read low 1.04 | S. cerevisiae deletion strains, locus YLR320W, strain mms22, active compounds read low 1.03 | S. cerevisiae deletion strains, locus YLR330W, strain CHS5, active compounds read low 1.01 | S. cerevisiae deletion strains, locus YLR342W, strain FKS1 (second series), active compounds read low 1 | S. cerevisiae deletion strains, locus YLR342W, strain FKS1, active compounds read low 1.04 | S. cerevisiae deletion strains, locus YLR357W, strain rsc2, active compounds read low 1.05 | S. cerevisiae deletion strains, locus YLR370C, strain arc18, active compounds read low 1.03 | S. cerevisiae deletion strains, locus YLR371W, strain rom2, active compounds read low 1.03 | S. cerevisiae deletion strains, locus YLR384C, strain iki3, active compounds read low 1.03 | S. cerevisiae deletion strains, locus YLR418C, strain cdc73, active compounds read low 1.04 | S. cerevisiae deletion strains, locus YML016C, strain PPZ1, active compounds read low 1.01 | S. cerevisiae deletion strains, locus YML032C, strain rad52, active compounds read low 1.01 | S. cerevisiae deletion strains, locus YML120C, strain ndi1, active compounds read low 1.02 | S. cerevisiae deletion strains, locus YML124C, strain tub3, active compounds read low 1.06 | S. cerevisiae deletion strains, locus YMR058W, strain fet3, active compounds read low 1.03 | S. cerevisiae deletion strains, locus YMR078C, strain ctf18, active compounds read low 1.04 | S. cerevisiae deletion strains, locus YMR125W, strain sto1, active compounds read low 1.05 | S. cerevisiae deletion strains, locus YMR129W, active compounds read low 1.04 | S. cerevisiae deletion strains, locus YMR205C, strain PFK2, active compounds read low 1.05 | S. cerevisiae deletion strains, locus YMR223W, strain ubp8, active compounds read low 1.03 | S. cerevisiae deletion strains, locus YMR231W, strain pep5, active compounds read low 1.03 | S. cerevisiae deletion strains, locus YMR263W, strain SAP30, active compounds read low 1.01 | S. cerevisiae deletion strains, locus YMR307W, strain GAS1, active compounds read low 1.04 | S. cerevisiae deletion strains, locus YNL067W, strain RPL9B, active compounds read low 1.03 | S. cerevisiae deletion strains, locus YNL071W, strain lat1, active compounds read low 1.03 | S. cerevisiae deletion strains, locus YNL183C, strain NPR1, active compounds read low 0.956 | S. cerevisiae deletion strains, locus YNL209W, strain ssb2, active compounds read low 1.03 | S. cerevisiae deletion strains, locus YNL233W, strain BNI4, active compounds read low 1.01 | S. cerevisiae deletion strains, locus YNL248C, strain rpa49, active compounds read low 1.03 | S. cerevisiae deletion strains, locus YNL250W, strain rad50, active compounds read low 1.04 | S. cerevisiae deletion strains, locus YNL271C, strain bni1, active compounds read low 1.02 | S. cerevisiae deletion strains, locus YNL298W, strain CLA4, active compounds read low 1.02 | S. cerevisiae deletion strains, locus YNL307C, strain MCK1, active compounds read low 1.03 | S. cerevisiae deletion strains, locus YNL322C, strain KRE1 (second series), active compounds read low 1.05 | S. cerevisiae deletion strains, locus YNL322C, strain KRE1, active compounds read low 1.03 | S. cerevisiae deletion strains, locus YNR049C, strain mso1, active compounds read low 1.03 | S. cerevisiae deletion strains, locus YNR052C, strain pop2, active compounds read low 1.02 | S. cerevisiae deletion strains, locus YOL012C, strain htz1 0.876 | S. cerevisiae deletion strains, locus YOL147C, strain pex11, active compounds read low 1.02 | S. cerevisiae deletion strains, locus YOR001W, strain rrp6, active compounds read low 1.02 | S. cerevisiae deletion strains, locus YOR061W, strain CKA2, active compounds read low 1.01 | S. cerevisiae deletion strains, locus YOR069W, strain VPS5, active compounds read low 1.01 | S. cerevisiae deletion strains, locus YOR070C, strain gyp1, active compounds read low 1.03 | S. cerevisiae deletion strains, locus YOR080W, strain dia2, active compounds read low 1.04 | S. cerevisiae deletion strains, locus YOR083W, strain WHI5, active compounds read low 1.01 | S. cerevisiae deletion strains, locus YOR106W, strain vam3, active compounds read low 1.07 | S. cerevisiae deletion strains, locus YOR136W, strain idh2, active compounds read low 1.05 | S. cerevisiae deletion strains, locus YOR144C, strain elg1, active compounds read low 1.04 | S. cerevisiae deletion strains, locus YOR184W, strain ser1, active compounds read low 1.03 | S. cerevisiae deletion strains, locus YOR231W, strain MKK1, active compounds read low 1.04 | S. cerevisiae deletion strains, locus YOR265W, strain rbl2, active compounds read low 1.02 | S. cerevisiae deletion strains, locus YOR270C, strain vph1, active compounds read low 1.03 | S. cerevisiae deletion strains, locus YOR290C, strain snf2, active compounds read low 0.995 | S. cerevisiae deletion strains, locus YOR316C, strain cot1, active compounds read low 1.02 | S. cerevisiae deletion strains, locus YPL051W, strain arl3, active compounds read low 1.02 | S. cerevisiae deletion strains, locus YPL055C, strain LGE1, active compounds read low 1.03 | S. cerevisiae deletion strains, locus YPL078C, strain atp4, active compounds read low 1.03 | S. cerevisiae deletion strains, locus YPL106C, strain sse1, active compounds read low 1.06 | S. cerevisiae deletion strains, locus YPL240C, strain hsp82, active compounds read low 1.02 | S. cerevisiae deletion strains, locus YPL256C, strain CLN2, active compounds read low 1.06 | S. cerevisiae deletion strains, locus YPR119W, strain clb2, active compounds read low 1 | S. cerevisiae deletion strains, locus YPR141C, strain kar3, active compounds read low 1.03 | S. cerevisiae deletion strains, locus YPR163C, strain tif3, active compounds read low 1.03 | S. cerevisiae deletion strains, locus YPR167C, strain met16, active compounds read low 1.03 | S. cerevisiae deletion strains, strain wtn01, active compounds read low 1.04 | S. cerevisiae strains, strain wild type, active compounds read low 1.03
